# According to PubChem BioAssay AID1159580 (chemical genetic matrix, 2015):
# Out of some 5,500 compounds screened, about 2,000 (36%) were called active. Inconclusive results (about 18%) are left out. Some of the results follow. A number with no mark means an inactive call. Cut-off read from the data, not from the text of the source: active = normalized growth mostly below about 0.91 (no sharp cut-off); inconclusive = no clear call, values can overlap the other calls; inactive = mostly above about 0.92.
# Assay: chemical genetic growth profiling, strain panel (AID 1159580);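 note: tested at 20 µM; growth read once vehicle control cultures reached saturation at 30 °C; 1 = growth at the plate median or of vehicle wells; lower values mean less growth of the strain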
# Conditions: S. cerevisiae deletion strains, growth OD
# [1] = locus YAR019C, strain CDC15, hits give low values
# [2] = locus YBL105C, strain PKC1, hits give low values
# [3] = locus YBR135W, strain CKS1, hits give low values
# [4] = locus YBR136W, strain MEC1, hits give low values
# [5] = locus YBR160W, strain CDC28, hits give low values
# [6] = locus YDL017W, strain CDC7, hits give low values
# [7] = locus YDL028C, strain MPS1, hits give low values
# [8] = locus YDL101C, strain DUN1, hits give low values
# [9] = locus YDL108W, strain KIN28, hits give low values
# [10] = locus YDL132W, strain cdc53, hits give low values
# [11] = locus YDL214C, strain PRR2, hits give low values
# [12] = locus YDR052C, strain DBF4, hits give low values
# [13] = locus YDR054C, strain cdc34, hits give low values
# [14] = locus YDR226W, strain ADK1, hits give low values
# [15] = locus YDR477W, strain SNF1, hits give low values
# [16] = locus YER123W, strain YCK3, hits give low values
# [17] = locus YER133W, strain GLC7, hits give low values
# [18] = locus YFL009W, strain cdc4, hits give low values
# [19] = locus YFL029C, strain CAK1, hits give low values
# [20] = locus YFR003C, strain YPI1, hits give low values
# [21] = locus YFR019W, strain FAB1, hits give low values
# [22] = locus YFR028C, strain CDC14, hits give low values
# [23] = locus YGR040W, strain KSS1, hits give low values
# [24] = locus YGR052W, strain FMP48, hits give low values
# [25] = locus YGR092W, strain DBF2, hits give low values
# [26] = locus YHR030C, strain SLT2, hits give low values
# [27] = locus YHR079C, strain IRE1, hits give low values
# [28] = locus YHR082C, strain KSP1, hits give low values
# [29] = locus YHR205W, strain SCH9, hits give low values
# [30] = locus YIL147C, strain SLN1, hits give low values
# [31] = locus YJL095W, strain BCK1, hits give low values
# [32] = locus YJL128C, strain PBS2, hits give low values
# [33] = locus YJL157C, strain FAR1, hits give low values
# [34] = locus YJR016C, strain ILV3, hits give low values
# [35] = locus YJR066W, strain TOR1 (second series), hits give low values
# [36] = locus YJR066W, strain TOR1, hits give low values
# [37] = locus YKL048C, strain ELM1, hits give low values
# [38] = locus YKL067W, strain YNK1, hits give low values
# [39] = locus YKL101W, strain HSL1, hits give low values
# [40] = locus YKL193C, strain SDS22, hits give low values
# [41] = locus YKL203C, strain TOR2, hits give low values
# [42] = locus YLR113W, strain HOG1, hits give low values
# [43] = locus YLR133W, strain CKI1, hits give low values
# [44] = locus YLR403W, strain SFP1, hits give low values
# [45] = locus YML070W, strain DAK1, hits give low values
# [46] = locus YMR001C, strain CDC5, hits give low values
# [47] = locus YMR205C, strain PFK2 (second series), hits give low values
# [48] = locus YMR277W, strain FCP1, hits give low values
# [49] = locus YNL006W, strain LST8, hits give low values
# [50] = locus YNL020C, strain ARK1, hits give low values
# [51] = locus YNL161W, strain CBK1, hits give low values
# [52] = locus YNL183C, strain NPR1, hits give low values
# [53] = locus YNL207W, strain RIO2, hits give low values
# [54] = locus YNL222W, strain SSU72, hits give low values
# [55] = locus YNL307C, strain MCK1 (second series), hits give low values
# [56] = locus YOL078W, strain AVO1, hits give low values
# [57] = locus YOL136C, strain PFK27, hits give low values
# [58] = locus YOR061W, strain CKA2, hits give low values
# [59] = locus YOR119C, strain RIO1, hits give low values
# [60] = locus YOR231W, strain MKK1, hits give low values
# [61] = locus YOR329C, strain SCD5, hits give low values
# [62] = locus YPL031C, strain PHO85, hits give low values
# [63] = locus YPL153C, strain RAD53, hits give low values
# [64] = locus YPL204W, strain HRR25, hits give low values
# [65] = locus YPL209C, strain IPL1, hits give low values
# [66] = locus YPL256C, strain CLN2, hits give low values
# [67] = locus YPR025C, strain CCL1, hits give low values
# [68] = locus YPR106W, strain ISR1, hits give low values
# [69] = locus YPR111W, strain DBF20, hits give low values
# [70] = strain NNK1, hits give low values
# [71] = strain TSCII, hits give low values
structure (smiles),measurement,setting,value
CCOC(=O)C(O)(c1ccc(NC(=O)c2ccc(Cl)c(Cl)c2)cc1)C(F)(F)F (stereo not drawn),normalized growth,[1],0.998
same,normalized growth,[2],0.988
same,normalized growth,[3],1
same,normalized growth,[4],0.989
same,normalized growth,[5],0.996
same,normalized growth,[6],0.997
same,normalized growth,[7],0.993
same,normalized growth,[8],0.994
same,normalized growth,[9],0.997
same,normalized growth,[10],0.997
same,normalized growth,[11],0.874
same,normalized growth,[12],0.996
same,normalized growth,[13],0.991
same,normalized growth,[14],0.992
same,normalized growth,[15],0.92
same,normalized growth,[16],0.859
same,normalized growth,[17],0.926
same,normalized growth,[18],0.99
same,normalized growth,[19],0.992
same,normalized growth,[20],0.999
same,normalized growth,[21],0.933
same,normalized growth,[22],1
same,normalized growth,[23],0.915
same,normalized growth,[24],0.979
same,normalized growth,[25],0.892
same,normalized growth,[26],0.962
same,normalized growth,[27],0.953
same,normalized growth,[28],0.967
same,normalized growth,[29],0.928
same,normalized growth,[30],0.986
same,normalized growth,[31],1.01
same,normalized growth,[32],0.946
same,normalized growth,[33],0.913
same,normalized growth,[34],0.988
same,normalized growth,[35],0.914
same,normalized growth,[36],0.994
same,normalized growth,[37],0.953
same,normalized growth,[38],0.935
same,normalized growth,[39],0.901
same,normalized growth,[40],1
same,normalized growth,[41],0.994
same,normalized growth,[42],0.977
same,normalized growth,[43],0.939
same,normalized growth,[44],0.94
same,normalized growth,[45],0.886
same,normalized growth,[46],0.997
same,normalized growth,[47],0.941
same,normalized growth,[48],1
same,normalized growth,[49],0.986
same,normalized growth,[50],0.919
same,normalized growth,[51],0.99
same,normalized growth,[52],1.02
same,normalized growth,[53],0.992
same,normalized growth,[54],0.994
same,normalized growth,[55],0.91
same,normalized growth,[56],1
same,normalized growth,[57],0.895
same,normalized growth,[58],0.911
same,normalized growth,[59],0.957
same,normalized growth,[60],0.977
same,normalized growth,[61],1
same,normalized growth,[62],0.896
same,normalized growth,[63],0.912
same,normalized growth,[64],0.922
same,normalized growth,[65],0.996
same,normalized growth,[66],0.976
same,normalized growth,[67],1
same,normalized growth,[68],0.988
same,normalized growth,[69],0.986
same,normalized growth,[70],0.987
same,normalized growth,[71],0.993
CCOC(=O)C(NC(=O)c1cccc(Cl)c1)(Nc1nc2ccccc2s1)C(F)(F)F (stereo not drawn),normalized growth,[1],0.967
same,normalized growth,[2],0.957
same,normalized growth,[3],0.956
same,normalized growth,[4],0.96
same,normalized growth,[5],0.967
same,normalized growth,[6],0.962
same,normalized growth,[7],0.961
same,normalized growth,[8],0.973
same,normalized growth,[9],0.963
same,normalized growth,[10],0.952
same,normalized growth,[11],0.927
same,normalized growth,[12],0.955
same,normalized growth,[13],0.952
same,normalized growth,[14],0.956
same,normalized growth,[15],0.917
same,normalized growth,[16],0.906
same,normalized growth,[17],0.9
same,normalized growth,[18],0.954
same,normalized growth,[19],0.975
same,normalized growth,[20],0.957
same,normalized growth,[21],0.955
same,normalized growth,[22],0.963
same,normalized growth,[23],0.926
same,normalized growth,[24],0.943
same,normalized growth,[25],0.996
same,normalized growth,[26],0.796 (active)
same,normalized growth,[27],1
same,normalized growth,[28],0.989
same,normalized growth,[29],1.01
same,normalized growth,[30],0.955
same,normalized growth,[31],0.98
same,normalized growth,[32],0.949
same,normalized growth,[33],0.915
same,normalized growth,[34],0.963
same,normalized growth,[35],0.949
same,normalized growth,[36],1.02
same,normalized growth,[37],0.937
same,normalized growth,[38],0.94
same,normalized growth,[39],0.929
same,normalized growth,[40],0.964
same,normalized growth,[41],1.01
same,normalized growth,[42],0.823 (active)
same,normalized growth,[43],0.935
same,normalized growth,[44],1.02
same,normalized growth,[45],0.914
same,normalized growth,[46],0.967
same,normalized growth,[47],0.941
same,normalized growth,[48],0.964
same,normalized growth,[49],0.966
same,normalized growth,[50],0.931
same,normalized growth,[51],0.96
same,normalized growth,[52],1.07
same,normalized growth,[53],0.961
same,normalized growth,[54],0.968
same,normalized growth,[55],0.916
same,normalized growth,[56],0.962
same,normalized growth,[57],0.924
same,normalized growth,[58],0.939
same,normalized growth,[59],0.992
same,normalized growth,[60],0.967
same,normalized growth,[61],0.964
same,normalized growth,[62],0.917
same,normalized growth,[63],0.927
same,normalized growth,[64],0.913
same,normalized growth,[65],0.962
same,normalized growth,[66],0.894
same,normalized growth,[67],0.966
same,normalized growth,[68],0.962
same,normalized growth,[69],0.958
same,normalized growth,[70],0.971
same,normalized growth,[71],0.962
S=C(NCc1cccs1)Nc1cc(Cl)cc(Cl)c1,normalized growth,[1],0.942
same,normalized growth,[2],0.947
same,normalized growth,[3],0.936
same,normalized growth,[4],0.945
same,normalized growth,[5],0.944
same,normalized growth,[6],0.955
same,normalized growth,[7],0.944
same,normalized growth,[8],0.979
same,normalized growth,[9],0.947
same,normalized growth,[10],0.962
same,normalized growth,[11],0.912
same,normalized growth,[12],0.96
same,normalized growth,[13],0.967
same,normalized growth,[14],0.955
same,normalized growth,[15],0.894
same,normalized growth,[16],0.848
same,normalized growth,[17],0.867
same,normalized growth,[18],0.928
same,normalized growth,[19],0.936
same,normalized growth,[20],0.948
same,normalized growth,[21],0.95
same,normalized growth,[22],0.959
same,normalized growth,[23],0.891
same,normalized growth,[24],0.964
same,normalized growth,[25],0.739
same,normalized growth,[26],0.988
same,normalized growth,[27],0.961
same,normalized growth,[28],0.901
same,normalized growth,[29],0.946
same,normalized growth,[30],0.949
same,normalized growth,[31],0.958
same,normalized growth,[32],0.892
same,normalized growth,[33],0.879
same,normalized growth,[34],0.948
same,normalized growth,[35],0.874
same,normalized growth,[36],0.917
same,normalized growth,[37],0.953
same,normalized growth,[38],0.902
same,normalized growth,[39],0.923
same,normalized growth,[40],0.937
same,normalized growth,[41],0.944
same,normalized growth,[42],0.912
same,normalized growth,[43],0.931
same,normalized growth,[44],0.898
same,normalized growth,[45],0.883
same,normalized growth,[46],0.941
same,normalized growth,[47],0.918
same,normalized growth,[48],0.934
same,normalized growth,[49],0.944
same,normalized growth,[50],0.906
same,normalized growth,[51],0.946
same,normalized growth,[52],0.928
same,normalized growth,[53],0.928
same,normalized growth,[54],0.93
same,normalized growth,[55],0.935
same,normalized growth,[56],0.934
same,normalized growth,[57],0.897
same,normalized growth,[58],0.872
same,normalized growth,[59],0.936
same,normalized growth,[60],1.01
same,normalized growth,[61],0.949
same,normalized growth,[62],0.865
same,normalized growth,[63],0.862
same,normalized growth,[64],0.878
same,normalized growth,[65],0.942
same,normalized growth,[66],0.961
same,normalized growth,[67],0.949
same,normalized growth,[68],0.948
same,normalized growth,[69],0.952
same,normalized growth,[70],0.959
same,normalized growth,[71],0.936
